eIF4H FP inh – inhibitors of RNA binding by human eIF4H. Q15056. eIF4H fluorescence polarization binding assay. inhibition, % at 35 µM. actives 0.94% (n = 290,000). AID 2012;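 note: calls also rest on retests at 20 µM and on dose response follow-up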
eIF4E-4G inh – eIF4E/eIF4G interaction inhibition in translation initiation | P63073+Q04637 | TR-FRET eIF4E-eIF4GI(517-606) binding, 2 h | inhibition, % at 21.7 µM | actives 0.37% (n = 220,000);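 active = inhibition above about 30%, limit read from the data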
Target sequence (P63073 whole entry, looked up): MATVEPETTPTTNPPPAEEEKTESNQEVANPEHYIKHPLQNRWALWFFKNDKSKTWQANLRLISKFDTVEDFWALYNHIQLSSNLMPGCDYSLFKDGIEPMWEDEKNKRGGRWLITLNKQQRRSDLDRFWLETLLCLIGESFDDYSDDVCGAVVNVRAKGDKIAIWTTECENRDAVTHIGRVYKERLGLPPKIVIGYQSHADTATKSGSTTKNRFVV
Target sequence (Q04637 whole entry, looked up): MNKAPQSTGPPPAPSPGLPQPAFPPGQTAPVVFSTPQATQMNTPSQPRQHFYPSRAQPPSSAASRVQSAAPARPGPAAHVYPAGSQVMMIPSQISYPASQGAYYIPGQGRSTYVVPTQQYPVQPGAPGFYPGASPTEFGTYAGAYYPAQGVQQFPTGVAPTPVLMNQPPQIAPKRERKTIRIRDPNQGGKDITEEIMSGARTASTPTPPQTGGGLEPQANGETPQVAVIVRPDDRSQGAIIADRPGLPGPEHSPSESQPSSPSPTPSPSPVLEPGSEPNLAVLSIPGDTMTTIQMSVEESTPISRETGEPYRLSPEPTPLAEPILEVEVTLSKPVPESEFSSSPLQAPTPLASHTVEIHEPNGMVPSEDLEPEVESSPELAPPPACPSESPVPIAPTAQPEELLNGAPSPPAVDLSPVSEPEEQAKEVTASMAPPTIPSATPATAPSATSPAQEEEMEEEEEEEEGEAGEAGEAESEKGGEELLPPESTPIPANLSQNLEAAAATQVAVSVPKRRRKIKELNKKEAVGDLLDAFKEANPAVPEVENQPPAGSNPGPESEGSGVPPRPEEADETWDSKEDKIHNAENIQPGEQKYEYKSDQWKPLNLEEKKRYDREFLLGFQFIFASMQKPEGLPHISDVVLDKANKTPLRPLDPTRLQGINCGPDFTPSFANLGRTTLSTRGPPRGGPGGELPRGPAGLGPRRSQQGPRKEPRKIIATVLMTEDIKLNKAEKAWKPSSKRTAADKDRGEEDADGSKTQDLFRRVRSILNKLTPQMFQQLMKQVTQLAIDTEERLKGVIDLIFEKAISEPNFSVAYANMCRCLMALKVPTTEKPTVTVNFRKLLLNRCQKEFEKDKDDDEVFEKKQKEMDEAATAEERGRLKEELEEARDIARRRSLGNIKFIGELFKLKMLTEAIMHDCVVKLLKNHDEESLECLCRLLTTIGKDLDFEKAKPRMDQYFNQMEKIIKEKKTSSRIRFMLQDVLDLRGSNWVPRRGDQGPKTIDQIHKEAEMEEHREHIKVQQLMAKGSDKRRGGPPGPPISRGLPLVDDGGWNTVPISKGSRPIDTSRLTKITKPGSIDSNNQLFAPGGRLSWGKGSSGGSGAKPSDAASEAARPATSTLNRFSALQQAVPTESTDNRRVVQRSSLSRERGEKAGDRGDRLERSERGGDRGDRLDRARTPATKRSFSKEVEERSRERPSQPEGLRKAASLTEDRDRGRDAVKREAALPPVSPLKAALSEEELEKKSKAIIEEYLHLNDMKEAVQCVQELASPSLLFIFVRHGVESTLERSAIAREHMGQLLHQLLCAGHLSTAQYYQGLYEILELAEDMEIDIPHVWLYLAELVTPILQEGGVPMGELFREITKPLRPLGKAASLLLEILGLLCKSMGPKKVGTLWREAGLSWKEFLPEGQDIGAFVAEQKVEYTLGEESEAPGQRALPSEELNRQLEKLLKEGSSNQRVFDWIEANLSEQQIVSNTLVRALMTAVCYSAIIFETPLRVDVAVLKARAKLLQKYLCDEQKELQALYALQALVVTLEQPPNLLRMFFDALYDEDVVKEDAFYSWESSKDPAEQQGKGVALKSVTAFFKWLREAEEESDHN
PERK inh – blocks human PERK kinase | AID 1416 | actives 0.17% (n = 220,000) | inhibition, % at 5.6 µM | CHO PERK-DD fusion, SEAP luminescence translation reporter;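 active = inhibition above the mean inhibition of all tested compounds plus 3 SD, set separately per screening campaign, cut at about 2.9% in these data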;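 note: PERK kinase domain activated by AP20187 dimerizer at 100 nM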
PABP FP inh – blocks human PABP binding to poly(A) RNA | actives 1% (n = 290,000) | inhibition, % at 35 µM | fluorescence polarization;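 note: calls also rest on retests at 20 µM and on dose response follow-up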
PABP1 MLLE inh – inhibitors of microRNA-mediated deadenylation, human PABP1 MLLE binding; P11940; GST-MLLE / FITC-PAM2 fluorescence polarization; inhibition, % at 20 µM; actives 0.36% (n = 360,000); in the data active = inhibition above about 35%, passing the limit was not always enough
Hits are given with their value; 0 = inactive; ? = inconclusive; - = no result shown; + = active, no number; [ ] = remark or other dose. In the library only some 1.6% were active in any assay of this set; here they are far more common. Unless noted, the rule behind the calls is not given here.

SMILES	eIF4H FP inh	eIF4E-4G inh	PERK inh	PABP FP inh	PABP1 MLLE inh
COc1cc(O)c(C(C)=O)c(CC(=O)O)c1	96.2	0	-	58.3	0
NNC(=O)c1nnsc1-c1csnn1	-	-	-	-	0
O=C1Nc2ccccc2C1=NN1CCCCCC1	-	-	-	-	0
COCCn1c(C)cc(/C=C2\NC(=S)N(C)C2=O)c1C	0	0	0	2.8	0
Cc1csc(NC(=O)CS(=O)(=O)c2ccccc2)n1	83.4	0	0	63.7	0
COc1ccc(Cn2c3ccc(OC)cc3c3nc4ccccc4nc32)cc1	?	0	0	0	0
O=C1C=C(N(CCO)Cc2ccccc2)c2ccccc2C1=O	0	0	0	0	0
CC(=C\c1ccco1)/C=C1/SC(=S)N(CC(=O)O)C1=O	87	0	0	66	0
COc1ccc(NC(=O)CSc2nnc(CCC(=O)O)c(=O)n2N)cc1	0	0	0	0	46
O=C1C=CC(=O)N1c1ccccc1N1C(=O)C=CC1=O	-	-	-	-	44.0
O=C(CN1CCCC1)Nc1sc2c(c1C(=O)Nc1ccc(Br)cc1)CCC2	0	-	-	0	0
O=C(N/N=C/c1ccc([N+](=O)[O-])o1)c1sc2ccccc2c1Cl	72	0	0	0	0
Nc1c(S(=O)(=O)O)cc(NC(=O)c2ccccc2)c2c1C(=O)c1ccccc1C2=O	?	-	-	112	0
Cc1cc(C)n(CCc2nc(-c3ccco3)cs2)n1	51	0	0	35	0
Cc1nnc(NC(=O)CSc2nc(C(C)C)nc3ccccc23)s1	0	-	0	0	37
Cc1oc(C)c2c(=O)ccc3c(c12)OC(N)=C(C#N)C3c1ccc(F)cc1 (stereo unspecified)	69.9	0	0	112.2	0
CN(C)CCCn1c(N)c(C#N)c2nc3ccccc3nc21	?	0	0	?	0
CCOc1ccc(Cc2nnc(SCC(=O)Nc3ccc(OC)cc3)n(N)c2=O)cc1	-	-	-	-	0
CCCCCCCCCCCCCCCC[n+]1ccc(/C=N/O)cc1	0	70.0[fluorescence artefact?]	0	0	0
CCCCCCCC[n+]1cccc(C(=O)N(CC)CC)c1	0	0	0	0	0
NC(=O)COC(=O)c1ccc(Cl)c(S(=O)(=O)N(Cc2ccccc2)c2ccc(Cl)cc2)c1	0	0	0	0	0
CCOC(=O)COn1c(=O)c(-c2ccc(Br)cc2)[n+]([O-])c2ccccc21	0	-	-	0	0
CC1(C)Cc2c(C#N)c(SCCOc3ccccc3)nc(N3CCOCC3)c2CO1	0	0	0	0	0
CC1=CCC(C(=O)O)C(C(=O)Nc2ccc(-c3nc4ccc(C)cc4s3)cc2)C1 (stereo unspecified)	0	79.8	0	0	0
CSc1ccccc1NC(=S)Nc1ccc(S(N)(=O)=O)cc1	0	0	0	0	36
SMILES	eIF4H FP inh	eIF4E-4G inh	PERK inh	PABP FP inh	PABP1 MLLE inh
C=CCn1c(COc2ccc(CC)cc2)nnc1SC/C(O)=C(\C#N)c1nc2ccccc2[nH]1	66	0	0	54	0
O=C(CCCN1C(=O)/C(=C/c2ccccc2)SC1=S)Nc1ccc(C(=O)O)c(O)c1	0	-	-	0	0
Cc1nn(C)c(C(=O)NC(=S)Nc2ccccc2Br)c1Cl	0	-	-	0	0
O=S(=O)(NC(=S)c1ccccc1)c1ccccc1	-	-	-	-	46
O=C(CCCN1C(=O)/C(=C/c2ccco2)SC1=S)Nc1cccc(C(=O)O)c1	94	0	0	96	0
Fc1cccc(Cl)c1CSc1nnc(CNc2ccccc2)o1	0	0	0	0	0
CC(C)CC(C(=O)Nc1cccc(O)c1)N1C(=O)c2ccccc2C1=O (stereo unspecified)	0	-	-	0	0
COC(=O)CSc1nnc(-c2cccc(NC(=O)c3ccc(C)cc3)c2)n1C	0	72	0	0	0
Cc1ccc(NC(=O)c2cc(N3C(=O)C=CC3=O)ccc2Cl)cc1C	?	0	0	+	0
Cc1nn2c3c(cnc2c1-c1ccc(Cl)cc1)C(=O)CC(c1ccco1)C3 (stereo unspecified)	61	-	-	32	0
COCCN(CCOC)Cc1c(O)ccc2c1O/C(=C\c1ccc(C)o1)C2=O	51.1	-	-	0	0
O=C(O)/C=C/c1ccc(O)c(O)c1	0	0	0	0	0
N#Cc1cc2c([nH]c1=S)CCCCCC2	0	0	0	0	38.1
CCOc1cc(Br)cc(C(c2c(C(=O)O)[nH]c3ccccc23)c2c(C(=O)O)[nH]c3ccccc23)c1O	0	-	-	0	0
O=C(/C=C/c1ccc(Cl)cc1)Nc1nccs1	+	0	0	0	0
CCOC(=O)c1c(N)sc2c1CCCC2	0	0	0	0	0
COc1cccc(C(=O)N2CCN(Cc3ccccc3[N+](=O)[O-])CC2)c1	0	0	0	0	0
COc1cccc2cc(-c3ccnc(=S)[nH]3)oc12	0	0	0	0	-
O=C(C=C1SCCS1)/C=C/c1ccco1	89.7	0	0	60.0	0
CCCC(=O)Nc1nnc(-c2ccco2)s1	0	0	0	0	0
N=C(N)N=Nc1c(O)[nH]c2ccc(Br)cc12	0	0	0	0	0
N#Cc1cccc(N=c2ssnc2Cl)c1	0	54.3	0	0	-
O=C(CSc1nc2[nH]ncc2c(=O)[nH]1)Nc1nccs1	+	0	0	51.6	-
Cc1ccc(C)c(NC(=O)CSc2ccc(-c3ccco3)nn2)c1	0	0	0	0	0
CC(c1ccccc1)n1ccnc1CO (stereo unspecified)	-	-	-	-	0
SMILES	eIF4H FP inh	eIF4E-4G inh	PERK inh	PABP FP inh	PABP1 MLLE inh
COc1ccc(NC(=O)Nc2cc(C)cc(C)c2)cn1	0	0	0	0	66
Cn1c(/C=C/c2cccc(Br)c2)nc2ccccc2c1=O	0	-	-	0	0
CC1CCC(C(C)C)C(OC(=O)COC(=O)c2cccn2C)C1 (stereo unspecified)	0	0	0	0	0
COc1ccc2[nH]c3c(=O)n(CCCCC(=O)NCCN4CCCC4)c(=S)[nH]c3c2c1	0	0	0	0	0
COc1ccc(C2c3cc(OC)c(OC)cc3CCN2S(C)(=O)=O)cc1OC (stereo unspecified)	?	42	0	?	0
O=C(CN1C(=O)S/C(=C/C=C/c2ccccc2)C1=O)Nc1ccc(C(=O)O)cc1	0	0	0	0	0
O=[N+]([O-])c1ccc(-c2nc(=S)c3c(o2)CCCC3)cc1	0	0	0	0	45.0
COC(=O)/C(=C\c1ccc([N+](=O)[O-])o1)NC(=O)c1ccccc1	0	0	0	120	0
Cc1ccc(-n2c(C)nc3oc4ccccc4c(=O)c3c2=O)cc1	40.1	0	0	79.9	0
O=C(O)c1ccc2c(c1)C(=O)/C(=C/c1ccccc1)C2=O	0	0	0	0	40
C/C(=N\Nc1ncnc2sc(C)c(C)c12)c1ccccn1	?	-	-	52.7	0
CN(C)C1=C(Cl)C(=O)N(c2ccc(Cl)c(Cl)c2)C1=O	0	0	0	5.8	0
CCc1nc(SCC(=O)N2CCOCC2)c2c(=O)n(C)c(=O)n(C)c2n1	0	0	0	0	0
Cc1cccc(-c2noc(CN(C(=O)c3ccc4c(c3)OCO4)C(C)C)n2)c1	0	-	0	0	0
Cn1nc2c(c1C(=O)O)CCCC2	102.0	0	0	13.2	0
Clc1nssc1=Nc1nncs1	-	-	-	-	0
CCc1nc(SCC(=O)OC(C)C)c2ccccc2n1	0	0	0	0	0
CN(C)CCCNCCCNC(=O)c1ccccn1	0	0	0	0	0
OCC(CO)(CO)NC(=S)Nc1cc(Cl)cc(Cl)c1	0	97.2	0	0	0

Compound activity from PubChem.
